The values below come from the OligoGym collection.
Further: reference of the scale not given here.

One experiment concerns the target FAM163B. Briefly: pooled miR-30 sensor sort-seq; sequence = guide strand. The note with it: shRNA.
In the case of TTCTGGCTGAAGGAGGTGGAGG, the sensor-assay potency score (higher = more potent) was -1.34. Regarding TAGCACAGAACAGCGATGATGC, the sensor-assay potency score (higher = more potent) is -0.556. Take TAGAGCACGCGCTCCCCGCCGT: the sensor-assay potency score (higher = more potent) is -0.76. On the same count and under the same terms, the value for TCCTCCGACTCGTCCTTCTTGC was -1.53.

Sequence TCTTGCAGCAGTAGTACTGGAG yielded a sensor-assay potency score (higher = more potent) of -0.35. As to TCGCAGTGGGAGCAGCTGCGGC, the sensor-assay potency score (higher = more potent) is -1.52. On the same count and under the same terms, as for TTCTTGCAGCAGTAGTACTGGA, the figure is -0.857. On the same count and under the same terms, the value for TTGTAGAGCACGCGCTCCCCGC was -1.32; that for TCCGACTCGTCCTTCTTGCAGC was -1.44. For TCCTGCAGGAAGAAGGTGGGGG, the sensor-assay potency score (higher = more potent) is -0.682. Still for that read-out and setting: as for TTGCGGTTGGAGTGCAGCGGGG, the figure is -1.47. The same measure, in the same setting: as for TTGGTCAGCACCAGGTTGCGGT, the figure is -0.802.

The target of another experiment is FAM164C. The description is as above. The note with it: shRNA.
As for TTTGTTGCTCAAAAGCTGCTTC, the sensor-assay potency score (higher = more potent) amounted to 0.134. The same measure, in the same setting: as for TAATTTTCTGTAGCTCTCCGTT, the figure is -0.559. The same measure, in the same setting: as for TTTACTGCTGAAGAGAAGCAGA, the figure is -0.62. On the same count and under the same terms, as for TAGAGGTGGAAGACAGTTCTTG, the figure is -0.364.

The sequence TAGCTCTGCAGGCAGATCTGGG came in with a sensor-assay potency score (higher = more potent) of -1.11. Same read-out and setting: the value for TTCTTGATGGTCTTACACTTGG was -0.537; that for TTTCTTTCTGCTTTGCATCAAA was -1.22. On the same count and under the same terms, the value for TAGTCTTCGGATCTGCACCCAC was -0.402; that for TTGATGGTCTTACACTTGGGAA was -1.53; that for TTATCCAGAATCAACTCTTTGT was -0.353. ATCACTTTCTGGATCTTGCTGG yielded a sensor-assay potency score (higher = more potent) of 0.553.

The target in a further experiment is FAM174A. Described as above. The note with it: shRNA.
The sequence TAGTTCAGGCAGCAACAGCAGG had a sensor-assay potency score (higher = more potent) of -1.17.

With ATTTTCTATGTTAGTGTCCAAA, the sensor-assay potency score (higher = more potent) was -1.74. The same measure, in the same setting: the value for TGATCGTCCGTCTCAAGCCCGG was -1.42; that for TGTTAGTGTCCAAAACTCCATA was -0.864. TTGGCATCAAACAACGTGTTGT had a sensor-assay potency score (higher = more potent) of -0.0509.

TCTTCTTCTCATCCTGACCGTC: the sensor-assay potency score (higher = more potent) was -0.459. For TTCTAAAGGTGTCAATTCCATA, the sensor-assay potency score (higher = more potent) is -1.28. On the same count and under the same terms, as for TAGTCTTTCGGTTTCTTCTTCT, the figure is 0.156; as for TATCTCCTAGTCTTTCGGTTTC, -1.02. For the sequence AAGTACACCAGCACCGCGCCGC, the sensor-assay potency score (higher = more potent) is -0.391. TTCTTCTTCTCATCCTGACCGT yielded a sensor-assay potency score (higher = more potent) of -0.117. The same measure, in the same setting: the value for ATATCTCCTAGTCTTTCGGTTT was -1.26.
